In PubChem BioAssay (NCATS):
Records with an inconclusive call do not appear. A call without a number means that no potency is given here. Activity calls are given as the source filed them. Calls come from the whole dose curve; as a rule, active = well fitted inhibition curve with a large enough effect; inconclusive = small, poorly fitted or top-dose-only effect; inactive = flat fitted curve, though single readings scatter.

system: PC26; experiment: qHTS profiling for inhibitors of Plasmodium falciparum proliferation (AID 504749); note: nearly all actives have a fitted effect of over 60% in size; conditions: P. falciparum in erythrocytes, SYBR Green DNA, 72 h; series mostly up to 28.7 µM
Procedure, shortened: (§1)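 Each compound contacts P. falciparum-infected red blood cells for 72 h at 37 C; lysis buffer (Tris, EDTA, saponin, Triton X, SYBR Green I) is added and fluorescence measured next morning; values normalized to controls.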

Row | Compound | Potency
1 | C[N+](C)(C)CCOC(=O)CCC(=O)OCC[N+](C)(C)C | inactive
2 | NC/C=C/C(=O)O | inactive
3 | CCN(CC)CC(=O)Nc1c(C)cccc1C | inactive
4 | CCN1CCC[C@H]1CNC(=O)c1c(O)c(Cl)cc(Cl)c1OC | inactive

system: PC49; experiment: as above; conditions: P. falciparum in erythrocytes, SYBR Green DNA, 72 h; series mostly up to 28.7 µM
Procedure, shortened: as §1

Row | Compound | Potency
5 | CCN(Cc1ccncc1)C(=O)C(CO)c1ccccc1 (configuration not stated) | inactive
6 | NC(=O)c1cn(Cc2c(F)cccc2F)nn1 | inactive
7 | CCCCCN(CCCCC)C(=O)C(CCC(=O)O)NC(=O)c1ccc(Cl)c(Cl)c1 (configuration not stated) | inactive
8 | O=C1CC2(CCCC2)CC(=O)N1CCCCN1CCN(c2ncccn2)CC1 | inactive
9 | NC(Cc1ccc(Cl)cc1)C(=O)O (configuration not stated) | inactive
10 | CCCN(CCC)CCc1cccc2c1CC(=O)N2 | inactive
11 | O=C(O)CN(CCOCCOCCN(CC(=O)O)CC(=O)O)CC(=O)O | inactive
12 | CCN(CC)CCNC(=O)c1ccc(NC(C)=O)cc1 | inactive
13 | O=C(O)CCCCCCCC(=O)O | inactive
14 | CC(=O)OCC1=C(C(=O)O)N2C(=O)[C@@H](NC(=O)Cc3cccs3)[C@H]2SC1 | inactive
15 | CNC1(C)C2CCC(C2)C1(C)C (configuration not stated) | inactive
16 | Cc1scc2c1N(C(=O)CN1CCN(C)CC1)c1ccccc1NC2=O | inactive
17 | CCCOc1ccccc1-c1nc2n[nH]nc2c(=O)[nH]1 | inactive
18 | CC(C)NNC(=O)c1ccncc1 | inactive
19 | Nc1c2c(nc3ccccc13)CCCC2O (configuration not stated) | inactive
20 | NC(=O)c1ncn([C@@H]2O[C@H](CO)[C@@H](O)[C@H]2O)c1O | inactive
21 | Cc1nc2c([nH]1)c(=O)n(C)c(=O)n2Cc1ccco1 | inactive
22 | Cc1cc(C)c(/C=C2\C(=O)Nc3ccccc32)[nH]1 | inactive
23 | CCn1cc(C(=O)O)c(=O)c2cc3c(cc21)OCO3 | inactive
24 | CC(=O)Nc1nnc(S(N)(=O)=O)s1 | inactive
25 | NC(=Nc1ccccc1)Nc1ccccc1 | inactive
26 | FC(F)(F)c1ccccc1-n1ccnc1 | inactive
27 | CCCCOCCOCCOCc1cc2c(cc1CCC)OCO2 | inactive
28 | CCN1CCc2nc(N)oc2CC1 | inactive
29 | O=C(CCNNC(=O)c1ccncc1)NCc1ccccc1 | inactive
30 | C[N+](C)(C)CCOC(=O)CCC(=O)OCC[N+](C)(C)C | inactive
31 | NC/C=C/C(=O)O | inactive
32 | CCN(CC)CC(=O)Nc1c(C)cccc1C | inactive
33 | CCN1CCC[C@H]1CNC(=O)c1c(O)c(Cl)cc(Cl)c1OC | inactive

system: SC27B; experiment: as above; conditions: P. falciparum in erythrocytes, SYBR Green DNA, 72 h; series mostly up to 28.7 µM
Procedure, shortened: as §1

Row | Compound | Potency
34 | CCN(Cc1ccncc1)C(=O)C(CO)c1ccccc1 (configuration not stated) | inactive
35 | NC(=O)c1cn(Cc2c(F)cccc2F)nn1 | inactive
36 | CCCCCN(CCCCC)C(=O)C(CCC(=O)O)NC(=O)c1ccc(Cl)c(Cl)c1 (configuration not stated) | inactive
37 | O=C1CC2(CCCC2)CC(=O)N1CCCCN1CCN(c2ncccn2)CC1 | inactive
38 | NC(Cc1ccc(Cl)cc1)C(=O)O (configuration not stated) | inactive
39 | CCCN(CCC)CCc1cccc2c1CC(=O)N2 | inactive
40 | O=C(O)CN(CCOCCOCCN(CC(=O)O)CC(=O)O)CC(=O)O | inactive
41 | CCN(CC)CCNC(=O)c1ccc(NC(C)=O)cc1 | inactive
42 | O=C(O)CCCCCCCC(=O)O | inactive
43 | CC(=O)OCC1=C(C(=O)O)N2C(=O)[C@@H](NC(=O)Cc3cccs3)[C@H]2SC1 | inactive
44 | CNC1(C)C2CCC(C2)C1(C)C (configuration not stated) | inactive
45 | Cc1scc2c1N(C(=O)CN1CCN(C)CC1)c1ccccc1NC2=O | inactive
46 | CCCOc1ccccc1-c1nc2n[nH]nc2c(=O)[nH]1 | inactive
47 | CC(C)NNC(=O)c1ccncc1 | inactive
48 | Nc1c2c(nc3ccccc13)CCCC2O (configuration not stated) | inactive
49 | NC(=O)c1ncn([C@@H]2O[C@H](CO)[C@@H](O)[C@H]2O)c1O | inactive
50 | Cc1nc2c([nH]1)c(=O)n(C)c(=O)n2Cc1ccco1 | inactive
51 | Cc1cc(C)c(/C=C2\C(=O)Nc3ccccc32)[nH]1 | inactive
52 | CCn1cc(C(=O)O)c(=O)c2cc3c(cc21)OCO3 | inactive
53 | CC(=O)Nc1nnc(S(N)(=O)=O)s1 | inactive
54 | NC(=Nc1ccccc1)Nc1ccccc1 | inactive
55 | FC(F)(F)c1ccccc1-n1ccnc1 | inactive
56 | CCCCOCCOCCOCc1cc2c(cc1CCC)OCO2 | inactive
57 | CCN1CCc2nc(N)oc2CC1 | inactive
58 | O=C(CCNNC(=O)c1ccncc1)NCc1ccccc1 | inactive
59 | C[N+](C)(C)CCOC(=O)CCC(=O)OCC[N+](C)(C)C | inactive
60 | CN(C)CCOC(=O)COc1ccc(Cl)cc1 | inactive
61 | NC/C=C/C(=O)O | inactive
62 | CCN(CC)CC(=O)Nc1c(C)cccc1C | inactive
63 | CCN1CCC[C@H]1CNC(=O)c1c(O)c(Cl)cc(Cl)c1OC | inactive

system: TAB109; experiment: as above; conditions: P. falciparum in erythrocytes, SYBR Green DNA, 72 h; series mostly up to 28.7 µM
Procedure, shortened: as §1

Row | Compound | Potency
64 | CCN(Cc1ccncc1)C(=O)C(CO)c1ccccc1 (configuration not stated) | inactive
65 | NC(=O)c1cn(Cc2c(F)cccc2F)nn1 | inactive
66 | CCCCCN(CCCCC)C(=O)C(CCC(=O)O)NC(=O)c1ccc(Cl)c(Cl)c1 (configuration not stated) | inactive
67 | O=C1CC2(CCCC2)CC(=O)N1CCCCN1CCN(c2ncccn2)CC1 | inactive
68 | NC(Cc1ccc(Cl)cc1)C(=O)O (configuration not stated) | inactive
69 | CCCN(CCC)CCc1cccc2c1CC(=O)N2 | inactive
70 | O=C(O)CN(CCOCCOCCN(CC(=O)O)CC(=O)O)CC(=O)O | inactive
71 | CCN(CC)CCNC(=O)c1ccc(NC(C)=O)cc1 | inactive
72 | O=C(O)CCCCCCCC(=O)O | inactive
73 | CC(=O)OCC1=C(C(=O)O)N2C(=O)[C@@H](NC(=O)Cc3cccs3)[C@H]2SC1 | inactive
74 | CNC1(C)C2CCC(C2)C1(C)C (configuration not stated) | inactive
75 | Cc1scc2c1N(C(=O)CN1CCN(C)CC1)c1ccccc1NC2=O | inactive
76 | CCCOc1ccccc1-c1nc2n[nH]nc2c(=O)[nH]1 | inactive
77 | Nc1c2c(nc3ccccc13)CCCC2O (configuration not stated) | inactive
78 | NC(=O)c1ncn([C@@H]2O[C@H](CO)[C@@H](O)[C@H]2O)c1O | inactive
79 | Cc1nc2c([nH]1)c(=O)n(C)c(=O)n2Cc1ccco1 | inactive
80 | Cc1cc(C)c(/C=C2\C(=O)Nc3ccccc32)[nH]1 | inactive
81 | CCn1cc(C(=O)O)c(=O)c2cc3c(cc21)OCO3 | inactive
82 | CC(=O)Nc1nnc(S(N)(=O)=O)s1 | inactive
83 | NC(=Nc1ccccc1)Nc1ccccc1 | inactive
84 | FC(F)(F)c1ccccc1-n1ccnc1 | inactive
85 | CCCCOCCOCCOCc1cc2c(cc1CCC)OCO2 | inactive
86 | CCN1CCc2nc(N)oc2CC1 | inactive
87 | O=C(CCNNC(=O)c1ccncc1)NCc1ccccc1 | inactive
88 | C[N+](C)(C)CCOC(=O)CCC(=O)OCC[N+](C)(C)C | inactive
89 | CN(C)CCOC(=O)COc1ccc(Cl)cc1 | inactive
90 | NC/C=C/C(=O)O | inactive
91 | CCN(CC)CC(=O)Nc1c(C)cccc1C | inactive
92 | CCN1CCC[C@H]1CNC(=O)c1c(O)c(Cl)cc(Cl)c1OC | inactive
